Laboratory results taken from PubChem BioAssay AID1460 (National Center for Advancing Translational Sciences (NCATS), 2008).
The campaign covered roughly 270,000 compounds. About 5,800 (2.1%) were called active. Where a call stands in place of a potency, no number is given. Another 16% or so got no clear call; they are omitted. Calls follow the shape of the dose curve; as a rule, active = well fitted inhibition curve with a large enough effect; inconclusive = small, poorly fitted or top-dose-only effect; inactive = flat fitted curve, though single readings scatter. Many of the other results were omitted from the sample, so actives are more common in it than they were.

The molecules below were run against Microtubule-associated protein tau (Homo sapiens) (UniProt P10636) (assay: qHTS for Inhibitors of Tau Fibril Formation, Thioflavin T Binding). Settings: recombinant tau K18 P301L (four-repeat tau fragment), heparin-induced fibrillization, ThT fluorescence; series mostly up to 57.4 µM.
Chain of Microtubule-associated protein tau (Homo sapiens) (P10636 561-689 P618L limits assumed): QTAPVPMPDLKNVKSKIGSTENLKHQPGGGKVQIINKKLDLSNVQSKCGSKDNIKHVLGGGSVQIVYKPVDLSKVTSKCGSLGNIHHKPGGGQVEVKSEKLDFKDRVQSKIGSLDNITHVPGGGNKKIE
Method in brief: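 Heparin-induced fibrillization of the P301L-mutant K18 repeat-domain fragment of human tau was followed by ThT binding in quantitative high-throughput format.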
Also: nearly all actives have a fitted effect of over 55% in size.
Potency is read from the fitted curve at half-maximal effect.

Row | Structure (SMILES) | Potency
1 | CC(=O)N/N=C/c1cc2c(cc1[N+](=O)[O-])OCO2 | inactive
2 | CN(C)c1ccc(/C=N/NC(=O)c2ccc(Cn3cc(Br)cn3)o2)cc1 | 12.6 µM (active)
3 | COc1ccccc1CNC(=O)c1ccc(-n2c(C)cc3c2CCCC3)cc1 | inactive
4 | O=C(NCCc1ccccc1)C(=O)NCC(c1ccco1)S(=O)(=O)c1ccccc1 (stereo unspecified) | inactive
5 | Cc1cc(OCC(=O)Nc2ncn[nH]2)c(C)c(C)c1Br | inactive
6 | CCCS(=O)(=O)c1ncc(Cl)c(C(=O)Nc2scc(-c3ccccc3)c2C(=O)OCC)n1 | 7.94 µM (active)
7 | COc1cc(NS(=O)(=O)c2ccc(N=Cc3c(C)[nH]n(-c4ccccc4)c3=O)cc2)nc(OC)n1 | inactive
8 | CCN(CC)c1ccc2oc(=O)c(C)nc2c1 | 7.94 µM (active)
9 | CCCNC(=O)C1CC(=O)N(c2ccc(OCC(=O)Nc3cccc(C)c3C)cc2)C1 (stereo unspecified) | inactive
10 | COc1ccc(C(=O)Nc2ccc3c(c2)OCO3)cc1OC | inactive
11 | COc1cc(/C=N\Nc2ccc([N+](=O)[O-])cn2)ccc1OCC(=O)O | 12.6 µM (active)
12 | COc1cc(/C=N/NC(=O)Nc2ccccc2)ccc1OCCOc1ccccc1C | inactive
13 | O=C(c1ccc(Cl)c([N+](=O)[O-])c1)N1CCN(c2ccccc2)CC1 | inactive
14 | COc1ccccc1CNC(=O)C(=O)NCC(c1cccs1)S(=O)(=O)c1cccs1 (stereo unspecified) | inactive
15 | Cc1cc(C)cc(NC(=O)CCCc2nc(-c3ccccc3Cl)no2)c1 | inactive
16 | CCOCCCNC(=O)c1cc2c(=O)n3ccccc3nc2s1 | inactive
17 | COc1cccc(Cn2c(CNS(=O)(=O)c3ccc(Cl)s3)nc3cccnc32)c1 | inactive
18 | CC1Cc2cc(S(=O)(=O)CCC(=O)Nc3ccc(F)c(Cl)c3)ccc2N1C(=O)C1CC1 (stereo unspecified) | inactive
19 | O=C(Cc1ccc(Br)cc1)N1CCN(c2ccccn2)CC1 | inactive
20 | S=C(c1ccc(-c2ccccc2)o1)N1CCCCC1 | 15.8 µM (active)
21 | O=c1[nH]c2ccccc2n2c(-c3ccccc3)nnc12 | 10 µM (active)
22 | Cc1ccc(Cn2c(=O)n(-c3ccc(C)cc3)c(=O)c3c2c2cc(C)ccc2n3C)cc1 | inactive

Row | Structure (SMILES) | Potency
23 | c1ccc(Nc2nc(-c3ccncc3)cs2)nc1 | inactive
24 | CCOc1ccc(N=C2NC(=O)S/C2=C\c2ccc(O)cc2)cc1 | 3.55 µM (active)
25 | CCOc1cccc(CC(=O)N2CCc3c([nH]c4ccccc34)C2c2ccc(OC)cc2)c1OCC (stereo unspecified) | inactive
26 | O=C(CSc1nnc(-c2ccncc2)n1-c1ccccc1)Nc1ccc(Cl)c(Cl)c1 | inactive
27 | COc1ccc(C(=O)Cc2cnn(-c3ccccc3)c2)c(O)c1 | inactive
28 | O=C(NC(Cc1c[nH]c2ccccc12)C(=O)N/N=C/c1ccc(Br)cc1)c1cccs1 (stereo unspecified) | inactive
29 | CCc1ccccc1NC(=O)c1sc2nc3c(cc2c1N)CN(Cc1ccccc1)CC3 | inactive
30 | COc1ccc(OC)c(CCNC(=O)CCCn2c(=O)c3cccn3c3cccnc32)c1 | inactive
31 | c1cnc(Nc2nc(-c3ccc4ccccc4c3)cs2)nc1 | inactive
32 | Cc1onc(-c2ccc(F)cc2F)c1C(=O)Nc1cccc(C(F)(F)F)c1 | inactive
33 | Cc1cc(N2CCN(c3ccccc3)CC2)nc(N2CCOCC2)n1 | inactive
34 | CCOC(=O)/C(=N\Nc1ccccc1[N+](=O)[O-])c1csc(Nc2ccccc2)n1 | 5.01 µM (active)
35 | CCSC1=C(C#N)C(=O)n2c1cc1c2CCCC1 | 25.1 µM (active)
36 | NS(=O)(=O)c1ccc(NC(=O)COC(=O)c2c3c(nc4ccccc24)/C(=C\c2ccc4c(c2)OCO4)CCC3)cc1 | inactive
37 | O=C(CSc1ccc([N+](=O)[O-])cn1)Nc1ccc(N2CCOCC2)cc1 | inactive
38 | O=C1/C(=C\c2cccnc2)CN(Cc2ccccc2)C/C1=C\c1cccnc1 | 14.1 µM (active)
39 | C=CCNC(=S)N/N=C/c1ccc(C)s1 | inactive
40 | CCOc1ccc(NCCC(=O)c2ccc3c(c2)OCO3)cc1 | 15.8 µM (active)
41 | CC(=O)N1CCCc2cc(S(=O)(=O)N3CCC(C(=O)NCc4ccc(C)cc4)CC3)ccc21 | inactive
42 | Cc1c(-c2cccc(NC(=O)C(C)(C)C)c2)nc2ncccn12 | inactive
43 | CCOc1ccc(C(=O)Nc2ccc3nc4c(c(Nc5ccccc5OC)c3c2)CCCC4)cc1 | 14.1 µM (active)
44 | C(=N\Nc1ccc2ccccc2n1)/c1ccc2c(c1)OCO2 | 10 µM (active)

Row | Structure (SMILES) | Potency
45 | COc1cccc(NC(=O)c2ccc3nc(CCc4ccccc4)oc3c2)c1 | inactive
46 | Cc1cccc(C)c1NC(=O)CSc1ccc([N+](=O)[O-])cn1 | inactive
47 | COc1ccc(CCNC(=O)c2nn(C)c3c2CSc2ccccc2-3)cc1OC | inactive
48 | COc1ccc(CN2C(=O)CC(Cc3ccc(C)cc3)C2=O)cc1OC (stereo unspecified) | inactive
49 | Cc1cc(C)c2sc(NC(=O)c3ccc(S(=O)(=O)N4CCCC4)cc3)nc2c1 | inactive
50 | CCN(CCCNC(=O)c1c(C)oc2ncn(CC(C)C)c(=O)c12)Cc1ccccc1 | inactive
51 | CCC(=O)N1c2ccccc2CC1C(=O)N1CCN(c2ccccc2F)CC1 (stereo unspecified) | inactive
52 | CCOC(=O)c1sc(NC(=O)c2ccncc2)nc1C | inactive
53 | CCOc1ccc(NC(=O)CCC(=O)N2CC(C)Oc3ccc(C)cc32)cc1 (stereo unspecified) | inactive
54 | Cc1cccc(C(=O)N2c3nc(-c4ccco4)nn3C3(CCCCC3)[C@@H]3CCCC[C@@H]32)c1 | inactive
55 | COc1ccc(-n2c(=O)c3sc4ccccc4c3n(CC(=O)Nc3cccc(C)c3)c2=O)cc1 | inactive
56 | CCOc1ccc(OCC)c(NC(=O)CN(c2ccc(C)cc2)S(=O)(=O)c2c(C)n[nH]c2C)c1 | inactive
57 | Cc1cn(C)c(CC(=O)NCc2ccc(Cl)cc2)c1C(=O)O | inactive
58 | O=C(NCC(c1ccco1)S(=O)(=O)c1cccs1)c1ccc(F)cc1 (stereo unspecified) | inactive
59 | COc1cc(CC(=O)N/N=C/c2ccccc2)c([N+](=O)[O-])cc1OC | inactive
60 | CCNC(=O)N1c2ccccc2Sc2ccccc21 | inactive
61 | Oc1ccc(/C=N/Nc2nc(-c3ccccc3F)nc3ccccc23)c(O)c1 | 4.47 µM (active)
62 | CCN(CC)S(=O)(=O)c1cc([N+](=O)[O-])ccc1N=Nc1c(O)n(C)c2ccccc12 | inactive
63 | COc1ccc(/C=C2\SC(=S)N(CC(=O)NNC(=O)c3ccncc3)C2=O)cc1 | inactive
64 | CCC(Sc1nnc(-c2ccc(OC)cc2)c(-c2ccc(OC)cc2)n1)C(=O)NC1CCCCC1 (stereo unspecified) | inactive
65 | O=C1CSC(=S)N1/N=C/c1ccc(O)c([N+](=O)[O-])c1 | 6.31 µM (active)
66 | CC(=O)N/C(=C/c1ccc(Cl)cc1)C(=O)NCCc1c[nH]c2ccccc12 | inactive

Row | Structure (SMILES) | Potency
67 | CC(=O)c1cc(C#N)c(SCC(=O)C(C)(C)C)nc1C | inactive
68 | CCCCn1c(=O)c2oc3ccccc3c2n(CC(=O)Nc2ccccc2OC)c1=O | inactive
69 | O=C(Nc1ccccc1Br)c1cc(CN2CCCC2)on1 | inactive
70 | COc1cccc(CNC(=O)C(=O)NCC(c2cccs2)S(=O)(=O)c2ccccc2)c1 (stereo unspecified) | inactive
71 | CCc1c(C)sc(NC(=O)/C=C/c2ccc3c(c2)OCO3)c1C(=O)OC | inactive
72 | O=C(Nc1ccccc1Cl)N1CCC(CN2CCCC2)CC1 | inactive
73 | O=C(CN1CCN(c2ccccn2)CC1)N1CCc2ccccc21 | inactive
74 | CCOC(=O)c1cc(-c2ccccc2)n(-c2cccc(C(=O)Nc3cc(OC)cc(OC)c3)c2)c1C | inactive
75 | O=C(NCc1ccco1)C1CCCN(S(=O)(=O)c2ccccc2)C1 (stereo unspecified) | inactive
76 | COc1ccccc1N1CCN(C(CNC(=O)C(=O)NCc2ccc(C)cc2)c2cccnc2)CC1 (stereo unspecified) | inactive
77 | CC1=C/C(=N\OS(=O)(=O)c2ccccc2)C=CC1=O | 3.16 µM (active)
78 | CC(=O)Nc1ccc(S(=O)(=O)N2CCN(c3ccccc3)CC2)cc1 | inactive
79 | NC1=NC(c2cc(F)cc(F)c2)n2c(nc3ccccc32)N1 (stereo unspecified) | inactive
80 | O=C(NCc1ccccn1)c1cc(-c2ccccc2Cl)on1 | inactive
81 | CC1CCC(NS(=O)(=O)c2ccc3c(c2)n(C)c(=O)c(=O)n3C)CC1 (stereo unspecified) | inactive
82 | CCCCN(CC)CCCNC(=O)c1nn(C)c2c1CS(=O)(=O)c1ccccc1-2 | inactive
83 | O=C(Nc1ccc2nccnc2c1)c1ccco1 | inactive
84 | CCOC(=O)c1cc(-c2ccc(OC)c(S(=O)(=O)Nc3ccc(OC)cc3OC)c2)on1 | inactive
85 | CN(C)S(=O)(=O)c1cccc(C(=O)Nc2cccnc2)c1 | inactive
86 | Cc1ccccc1OCCOc1ccc([N+](=O)[O-])cc1/C=N/n1cnnc1 | inactive
87 | Fc1cc(F)c2nc(Nc3nc4c(F)cccc4s3)sc2c1 | inactive
88 | COc1ccc2nc(NC(=O)c3ccc(Br)s3)sc2c1 | inactive

Row | Structure (SMILES) | Potency
89 | O=C(NN=C1CCC(=NNC(=O)c2cccnc2)CC1)c1cccnc1 | 39.8 µM (active)
90 | Brc1ccc(CSc2ccc(-c3ccco3)nn2)cc1 | inactive
91 | Cc1ccc(S(=O)(=O)Nc2nc3ccccc3s2)cc1[N+](=O)[O-] | inactive
92 | COc1cc(/C=N/NC(=O)CCc2n[nH]c(=O)[nH]c2=O)ccc1O | inactive
93 | Cc1ccc(OCC(=O)OCc2cc(=O)n3nc(C4CC4)sc3n2)cc1C | inactive
94 | O=C(CSc1nc(=O)[nH]c2c1CCCC2)Nc1cc(C(F)(F)F)ccc1Cl | inactive
95 | CCOC(=O)c1cnc2c(C)cc(C)cc2c1Nc1ccc(N2CCOCC2)cc1 | 11.2 µM (active)
96 | Cc1ccc(-c2csc(NC(=O)c3cccs3)n2)cc1 | inactive
97 | Cc1cccn2c(=O)c(C(=O)NC(C)c3ccccc3)cnc12 (stereo unspecified) | inactive
98 | Cc1ccc(-n2c(C)cc(/C=N\NC(=O)CC(=O)NC(C)C)c2C)cc1 | inactive
99 | COc1ccc(NC(=O)CN2CCCN(Cc3ccccc3)S2(=O)=O)cc1 | inactive
100 | Cc1cc(/C=C2/C(=N)N3C(=NC2=O)SN=C3S(C)(=O)=O)c(C)n1-c1ccccc1 | inactive
101 | C=CC(C1=CC(=O)C=CC1=O)c1ccc(O)cc1 (stereo unspecified) | 28.2 µM (active)
102 | Oc1ccc(-c2csc(Nc3cccnc3)n2)cc1 | 15.8 µM (active)
103 | Cc1ccc2c(=O)c(C(=O)c3ccc(F)cc3)cn(CC(=O)NC3CCCCC3)c2n1 | inactive
104 | Cc1ccc(S(=O)(=O)n2nc(C)c(S(=O)(=O)N3CCCCCC3)c2C)cc1 | inactive
105 | CCOc1ccc2cc(C#N)c(SCC(=O)OC)nc2c1 | 3.16 µM (active)
106 | CCSc1ncnc2c(C#N)c3n(c12)CCCCC3 | inactive
